TIM10 inh = TIM10 yeast growth inhibition; AID 463195; actives 1.4% (n = 330,000); S. cerevisiae TIM10 strain growth, BacTiter-Glo luminescence, 24 h; inhibition, % at 10 µM;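 active = inhibition of 40% or more at the single tested concentration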;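 also: wild-type TIM10 isogenic control strain grown at permissive 25 °C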
V-ATPase pH = yeast V-ATPase proton transport regulation by pHLuorin | S. cerevisiae, pHLuorin cytosolic pH fluorescence | response, % at 10 µM | actives 0.37% (n = 350,000) | AID 504577; in the data active = response mostly above about 7.3%, no sharp cut-off; inactive = mostly below about 5.4%; also: actives read high
tim10-1 inh = growth inhibitors of tim10-1 mutant yeast | inhibition, % at 20 µM | AID 463190 | actives 2.2% (n = 330,000) | S. cerevisiae tim10-1 ts strain growth, BacTiter-Glo, 24 h;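 active = inhibition of at least 40%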;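 also: mutant grown at 25 °C; 0% = DMSO wells with yeast and 100% = wells holding no yeast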
SKKanGAS inh = SKKanGAS growth inhibition | S. pyogenes SKKanGAS, kanamycin growth, BacTiter-Glo, 6 h | inhibition, % at 7.5 µM | actives 1.3% (n = 300,000) | AID 1662;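 active = mean replicate score, as percent of positive control median, at least 50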;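 also: strain carries kanamycin resistance gene driven by streptokinase promoter and grows in 40 µg/ml kanamycin; loss of luminescence reflects streptokinase promoter inhibition or plain growth inhibition; 0% = median of DMSO wells and 100% = positive control at its reference dose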
tim23-1 inh = growth inhibitors of tim23-1 mutant yeast; S. cerevisiae tim23-1 growth, BacTiter-Glo luminescence, 24 h; inhibition, % at 20 µM; actives 1.3% (n = 330,000); AID 463212;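 active = growth inhibition of the mutant yeast at or above 50%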;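 also: temperature-sensitive mutant grown at 25 °C; plate controls were DMSO-treated mutant yeast for no effect and medium wells lacking yeast for full effect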
PfHsp90 set2 = reduces growth (ATP signal) of yeast expressing P. falciparum Hsp90. S. cerevisiae expressing PfHsp90, BacTiter-Glo ATP, 48 h; yeast lacking PDR1 and PDR3 efflux regulators. inhibition, % at 9.4 µM. actives 0.32% (n = 310,000). AID 504621;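 active = every replicate shows inhibition above about 80%, whatever the replicate mean, limit read from the data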;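 also: 0% = DMSO neutral controls and 100% = 20 µM radicicol positive controls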
tim10-1 confirm = confirmation of tim10-1 mutant yeast growth inhibitors | S. cerevisiae tim10-1 ts strain growth, BacTiter-Glo, 24 h | inhibition, % at 20 µM | actives 56% (n = 7,400) | shares compounds with tim10-1 inh;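 active = inhibition of yeast growth at or above a set limit in either of two repeat tests at 20 µM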;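 also: tim10-1 mutant grown at permissive 25 °C to find synthetic lethal compounds; 0% = DMSO yeast wells and 100% = medium wells without yeast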
An asterisk follows results filed as active. Compounds with a hit are over-represented: about 4.6% of the library has one in this group of screens.

Results for O=C1C(Br)C2CCC1C2C(=O)O (stereo unspecified) ?
V-ATPase pH: 0.3

How did COc1ccc(/C=C/C(=O)c2c(O)n(CCC3=CCCCC3)c(=O)[nH]c2=O)cc1 do in these assays?
TIM10 inh: 5.8; V-ATPase pH: 3.4; tim10-1 inh: 7.3; SKKanGAS inh: 57.9*; tim23-1 inh: 10.3; PfHsp90 set2: 2.6

Results for O=c1c2ccccc2[se]n1-c1ccccc1 ?
TIM10 inh: 16.3; V-ATPase pH: -1.3; tim10-1 inh: 55.2*; SKKanGAS inh: 88.3*; tim23-1 inh: 5.0; PfHsp90 set2: 5.1; tim10-1 confirm: 89.6*

Results for Cc1cc(/C=C2\C(=O)NC(=O)N(c3ccc(Cl)cc3)C2=O)c(C)n1-c1sc2c(c1C#N)CCCC2 ?
TIM10 inh: 15.2; V-ATPase pH: -0.4; tim10-1 inh: 41.1*; SKKanGAS inh: 20.2; tim23-1 inh: 31.2; PfHsp90 set2: -2.6; tim10-1 confirm: 13.9

How did COCCNC(=O)c1c(NC(=O)c2ccc(Br)o2)n(Cc2ccccc2)c2nc3ccccc3nc12 do in these assays?
TIM10 inh: 16.4; V-ATPase pH: -5.5; tim10-1 inh: 30.8; SKKanGAS inh: 61.3*; tim23-1 inh: 17.5; PfHsp90 set2: 8.8

How did CCN(CC)c1ccc(CNCCc2ccccc2F)cc1 do in these assays?
TIM10 inh: -11.7; V-ATPase pH: 1.8; tim10-1 inh: 5.1; SKKanGAS inh: 0.7; tim23-1 inh: -12.4; PfHsp90 set2: 0.9

What do the screens show for `CCOC(=O)c1c(-n2c(C)cc(/C=C3\C(=O)NC(=O)N(C)C3=O)c2C)sc2c1CCCC2`?
TIM10 inh: 32.0; V-ATPase pH: -2.4; tim10-1 inh: 32.0; SKKanGAS inh: 24.0; tim23-1 inh: 39.4; PfHsp90 set2: -8.3

What do the screens show for `Oc1cccc2cccnc12`?
SKKanGAS inh: 94.0*

Results for CC1CCN(C(CC(=O)c2ccccc2)C(=O)c2ccccc2)CC1 (stereo unspecified) ?
V-ATPase pH: 7.2; PfHsp90 set2: 112.9*

Results for COc1cc2cc(C(=O)N3CC(COS(C)(=O)=O)c4ccc(O)cc43)[nH]c2c(OC)c1OC (stereo unspecified) ?
V-ATPase pH: 2.4; PfHsp90 set2: 104.4*

How did COC(=O)C1=C(c2ccc3ccccc3c2)C[C@@H]2CC[C@H]1N2C(=O)N1CCCCC1 do in these assays?
TIM10 inh: 16.7; V-ATPase pH: -3.6; tim10-1 inh: 3.4; tim23-1 inh: 29.4; PfHsp90 set2: -1.8

Results for O=C(c1ccc2c(c1)N(Cc1ccccc1)CCS2)N1CCC2(CC1)OCCO2 ?
TIM10 inh: 7.3; V-ATPase pH: -4.9; tim10-1 inh: 42.2*; SKKanGAS inh: 3.8; tim23-1 inh: 44.4; PfHsp90 set2: 14.4; tim10-1 confirm: 20.9

How did CCOC(=O)C1(c2ccccc2)CCN(CCC(=O)Nc2cccc(Br)c2)CC1 do in these assays?
TIM10 inh: -2.6; V-ATPase pH: 0.8; tim10-1 inh: -43.2; tim23-1 inh: -12.1; PfHsp90 set2: -3.3

What do the screens show for `O=C(O)c1cn(Cc2ccccc2)nc1-c1ccccc1`?
TIM10 inh: 6.6; V-ATPase pH: -2.2; tim10-1 inh: 3.4; SKKanGAS inh: 1.3; tim23-1 inh: 18.7

What do the screens show for `CC(C)c1ccc(C(c2c(O)c3ccccc3oc2=O)c2c(O)c3ccccc3oc2=O)cc1`?
V-ATPase pH: -1.5

Results for O=C(N/N=C/c1c(O)n(CCC2=CCCCC2)c(=S)[nH]c1=O)c1ccccc1 ?
TIM10 inh: 15.6; V-ATPase pH: -3.9; tim10-1 inh: 2.5; SKKanGAS inh: 97.2*; tim23-1 inh: 26.4; PfHsp90 set2: 0.4

How did Cc1ccc([C@@H]2C[C@H]3[C@@H](CN2S(=O)(=O)c2ccc(Cl)cc2)C(=O)C[C@@H](c2ccccc2F)N3S(=O)(=O)c2ccc(C)cc2)cc1 do in these assays?
V-ATPase pH: -1.5

What do the screens show for `COC(=O)C1CN(C#N)N(c2ccc(Cl)cc2)C12c1ccccc1-c1ccccc12` (stereo unspecified)?
TIM10 inh: 37.3; V-ATPase pH: 1.9; tim10-1 inh: 58.0*; SKKanGAS inh: 67.1*; tim23-1 inh: 40.1; PfHsp90 set2: 96.1*; tim10-1 confirm: 42.5*

Results for C#C[C@]1(O)CC[C@H]2[C@@H]3CCC4=Cc5nc6nc7ccccc7n6cc5C[C@]4(C)[C@H]3CC[C@@]21C ?
TIM10 inh: 2.5; V-ATPase pH: -3.4; tim10-1 inh: 18.5; tim23-1 inh: 30.1; PfHsp90 set2: -0.2

Results for CN1CCN(c2nc(N)cc(=O)[nH]2)CC1 ?
TIM10 inh: -11.3; V-ATPase pH: -1.3; tim10-1 inh: 14.2; SKKanGAS inh: 0.1; tim23-1 inh: 18.3; PfHsp90 set2: -0.6

How did Cc1ccc2n1Cc1cnnn1-c1ccccc1-2 do in these assays?
V-ATPase pH: 0.6

What do the screens show for `Cc1ccc(N2C(=O)NC(=O)/C(=C\c3ccoc3)C2=O)cc1`?
TIM10 inh: 3.8; V-ATPase pH: 5.9*; tim10-1 inh: -8.3; SKKanGAS inh: -8.3; tim23-1 inh: 6.9; PfHsp90 set2: 6.0

Results for O=C1CC(N2CC=C(c3ccccc3)CC2)C(=O)N1c1ccc(F)cc1 (stereo unspecified) ?
TIM10 inh: 29.3; V-ATPase pH: 3.2; tim10-1 inh: 42.9*; SKKanGAS inh: 1.4; tim23-1 inh: 38.2; PfHsp90 set2: -87.6; tim10-1 confirm: 42.5*

What do the screens show for `COc1cc2c(cc1/C=C/[N+](=O)[O-])OCO2`?
V-ATPase pH: 5.6; SKKanGAS inh: 5.9; PfHsp90 set2: 106.2*

Results for COc1ccc(OC(=O)N(C)C[C@H]2OCc3cnnn3CCCC(=O)N([C@H](C)CO)C[C@H]2C)cc1 ?
V-ATPase pH: -2.9

How did C=CCN1C(=O)c2ccccc2Sc2ccc(C(=O)N3CCC4(CC3)OCCO4)cc21 do in these assays?
TIM10 inh: 18.9; V-ATPase pH: 3.5; tim10-1 inh: 20.3; SKKanGAS inh: 6.7; tim23-1 inh: 12.3

How did CCCCn1c(=O)c(C(=O)NCc2ccccc2Cl)c(O)c2ccccc21 do in these assays?
TIM10 inh: -0.7; V-ATPase pH: 2.2; tim10-1 inh: -29.1; SKKanGAS inh: 49.6*; tim23-1 inh: 4.9; PfHsp90 set2: -1.9

Compound activity (PubChem BioAssay)
